Source: PubChem BioAssay (National Center for Advancing Translational Sciences (NCATS))
The list is not random: actives were taken first. Their share in the collection is about 19%.
HT1080 IDH1KD tx = HT-1080 IDH1 knockdown cell toxicity (counter line). HT-1080 IDH1 knockdown viability, ATP luminescence, 48 h. Potency, µM (titrated, usually from 46.1 µM), most hits filed as cytotoxic. hit rate 2% among 360,000. AID 686971
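Luminescent ATP read-out (CellTiter-Glo, 10 min at room temperature) after 48 h compound exposure at 37 °C gave viability of IDH1-knockdown HT-1080 cells. Activity was normalised to DMSO and cell-free wells, then fitted as concentration-response curves.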
TDP1 cell CPT = growth inhibition of DT40 Tdp1-/-;hTDP1 cells with camptothecin (screen for TDP1 inhibitors); chicken DT40 Tdp1-/-;hTDP1 cells + 20 nM CPT, ATP luminescence, 48 h; Potency, µM (top dose mostly 46.2 µM), usual class: inhibitors; hit rate 12% among 420,000; note: nearly all actives have a fitted effect of over 55% in size
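Chicken DT40 Tdp1-/- cells stably complemented with human TDP1 were seeded at 400 cells/well in medium containing 20 nM camptothecin, exposed to pin-transferred compounds, and grown at 37 °C for at least 48 hr. Viability was read as ATP luminescence.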
IL1B secr inh = inhibitors of inflammasome signaling (IL-1 beta secretion); AID 743279; hit rate 4.7% among 360,000; THP-1 LPS/ATP IL-1B secretion, AlphaLISA, 16 h; hits give low values; activity change, % at 57.5 µM; in the data active = activity change below about -50%; inconclusive = mostly about -30% to -49%
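THP-1 cells pretreated 1 hr with compounds (up to 57.5 uM final), then stimulated with LPS (250 ng/mL final) plus ATP (1.25 mM final); secreted IL-1B measured by AlphaLISA after 16 hr, decreased signal indicating inhibition.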
TDP1 cell noCPT = qHTS for Inhibitors of human tyrosyl-DNA phosphodiesterase 1 (TDP1): qHTS in cells in absence of CPT | DT40 Tdp1-/- hTDP1 cells, no CPT, ATP luminescence, 48 h | Potency, µM (top dose mostly 46.2 µM), actives largely listed as inhibitors | hit rate 15% among 420,000 | AID 686978, 2013; note: nearly all actives have a fitted effect of over 55% in size
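Seeded 400 DT40-hTDP1 cells/well (vehicle DMSO, no 20 nM CPT); pinned compounds; ≥48 hr at 37 °C; CellTiter-Glo luminescence as viability measure.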
HT1080NT lethal = kills 2HG-producing HT-1080-NT fibrosarcoma cells | HT-1080-NT fibrosarcoma viability, CellTiter-Glo ATP luminescence, 48 h | Potency, µM (highest dose often 46.1 µM), actives largely listed as cytotoxic | hit rate 1.6% among 360,000 | AID 686970;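 note: NT is the 2HG producing partner of a matched IDH1 knockdown line; nearly all actives have a fitted effect of over 55% in size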
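Read-out is CellTiter-Glo luminescence after 10 minutes at room temperature, following 48 hours' compound treatment of HT-1080-NT cells (750 cells/well, RPMI, 5% FBS, 37 degrees C).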
Of the large screens only hits and unclear results are named; the others gave an inactive call. Unless noted, calls come from the whole dose curve; as a rule, active = well fitted curve in the direction sought with a large enough effect; inconclusive = small, poorly fitted or top-dose-only effect, or another doubt; inactive = no such curve, though single readings can be large; an effect the other way counts as inactive or inconclusive.

COC(C[C@@H]1O[C@@H]1[C@@H](O)[C@@H](C)OCc1ccccc1)OC	none
COc1cccc(CN(C)C(=O)/C=C/c2ccc(S(=O)(=O)N3CCCCCC3)cc2)c1	TDP1 cell CPT inconclusive, IL1B secr inh -58, TDP1 cell noCPT inconclusive
CCc1ccc(N=C2NC(=O)/C(=C/c3cc(OC)c(OC)c(OC)c3)S2)cc1	HT1080 IDH1KD tx inconclusive, TDP1 cell CPT inconclusive, TDP1 cell noCPT inconclusive
CCOC(=O)C1CCN(C(=O)c2cc(-c3ccncc3)nc3ccccc23)CC1	TDP1 cell CPT inconclusive, TDP1 cell noCPT 20.6µM
COC(=O)CC1C(=O)NCCN1C(=O)CSc1nc2ccc([N+](=O)[O-])cc2s1 (stereo not drawn)	none
Cc1ccc(NC(=O)/C=C/c2ccc(S(=O)(=O)N3CCOCC3)cc2)cc1S(=O)(=O)N(C)C	HT1080 IDH1KD tx 26µM, TDP1 cell CPT inconclusive, TDP1 cell noCPT 15µM, HT1080NT lethal inconclusive
Cc1ccc(S(=O)(=O)N2CCN(CCOc3c(Cl)cccc3Cl)CC2)cc1C	TDP1 cell CPT 20.6µM, TDP1 cell noCPT inconclusive
C/C(=N\NC(=O)C12CCC(C)(C(=O)O1)C2(C)C)c1ccccc1O (stereo not drawn)	HT1080 IDH1KD tx inconclusive, TDP1 cell CPT 16µM, TDP1 cell noCPT 13µM, HT1080NT lethal inconclusive
CCOC(=O)C1(C)CCCN(C(=O)c2ccc(OC)cc2)C1 (stereo not drawn)	none
COc1cc(/C=C2\SC(=O)N(CCNC(=O)c3c(C)noc3C)C2=O)cc(OC)c1OC	TDP1 cell CPT inconclusive, IL1B secr inh inconclusive, TDP1 cell noCPT 16µM
CSc1cccc(NC(=S)N(Cc2ccc(C)cc2)Cc2cccnc2)c1	TDP1 cell CPT inconclusive, TDP1 cell noCPT 21µM
O=C(COc1cccc2cccnc12)N/N=C/c1ccccc1O	TDP1 cell CPT 14.6µM, TDP1 cell noCPT 10.3µM
Cc1nnc(NC(=O)c2ccc3ccccc3c2)o1	TDP1 cell CPT inconclusive, IL1B secr inh -57, TDP1 cell noCPT inconclusive
Oc1ccc(CCNc2ncnc3ccc(Cl)cc23)cc1	HT1080 IDH1KD tx inconclusive, TDP1 cell CPT 2.6µM, TDP1 cell noCPT 2.3µM
C=C1CCN(c2ccc(C(=O)NCc3ccccc3)cc2[N+](=O)[O-])CC1	none
CCOc1ccc(-n2nnnc2SCC(=O)NNC(=O)c2ccco2)cc1	TDP1 cell CPT 16µM, TDP1 cell noCPT inconclusive
CCNc1ncc2nc(-c3cccs3)c(=O)n(-c3ccccc3)c2n1	none (no result: HT1080 IDH1KD tx, IL1B secr inh, HT1080NT lethal)
OC(CN1CCN(c2ccccn2)CC1)Cn1c2ccc(Cl)cc2c2cc(Cl)ccc21 (stereo not drawn)	HT1080 IDH1KD tx 16µM, TDP1 cell CPT inconclusive, TDP1 cell noCPT inconclusive, HT1080NT lethal inconclusive
CCCCn1c(=NC(=O)c2cccnc2)c(C#N)cc2c(=O)n3cccc(C)c3nc21	TDP1 cell noCPT inconclusive
Nc1ccc(C(=O)N/N=C/c2cn(Cc3ccccc3F)c3ccccc23)cc1	HT1080 IDH1KD tx inconclusive, TDP1 cell CPT inconclusive, IL1B secr inh -67, TDP1 cell noCPT inconclusive
CCN(CC)CCN(Cc1cc2ccc(C)cc2[nH]c1=O)C(=O)NC1CCCCC1	IL1B secr inh inconclusive
CCOC(=O)c1scc(-c2ccc(C)cc2)c1S(=O)(=O)N1CCN(c2ccccc2)CC1	TDP1 cell CPT 13µM, TDP1 cell noCPT 8.2µM (no result: HT1080 IDH1KD tx, IL1B secr inh, HT1080NT lethal)
CCOc1ccc(NC(=O)c2cc(Cl)nc3ccccc23)cc1	HT1080 IDH1KD tx inconclusive, TDP1 cell CPT inconclusive, TDP1 cell noCPT 14.6µM, HT1080NT lethal inconclusive
O=C1Nc2ccccc2-n2nnnc2C1N1CCN(c2ccccn2)CC1 (stereo not drawn)	none
COc1ccc(C(=O)Nc2ccccc2N2CCN(C(=O)c3ccccc3)CC2)cc1Br	TDP1 cell CPT inconclusive, IL1B secr inh inconclusive, TDP1 cell noCPT inconclusive
O=C(C[C@H]1C(=O)N(CCc2ccccc2)C[C@@H]1Cc1ccccc1)Nc1ccccc1	TDP1 cell CPT 16µM, TDP1 cell noCPT 16µM
COC(C[C@@H]1O[C@@H]1[C@H](O)[C@H](C)OCc1ccccc1)OC	none
CCCCCN=c1ccn(Cc2ccccc2)c2ccccc12	TDP1 cell CPT 2.66µM, TDP1 cell noCPT 2.11µM (no result: HT1080 IDH1KD tx, IL1B secr inh, HT1080NT lethal)
Cc1cccc(N2CCN(C(=O)NC3CCCCC3)CC2C)c1 (stereo not drawn)	none
Cc1ccc2c(c1)sc[n+]2Cc1ccccc1	HT1080 IDH1KD tx inconclusive, TDP1 cell CPT 13µM, TDP1 cell noCPT 13µM, HT1080NT lethal inconclusive
